Source: PubChem BioAssay
This is a sample that favours compounds with a hit; in the whole collection about 2.7% have one here.
CFTR F508del cor: CFTR F508del correction in bronchial cells; CFBE cells, YFP halide quenching; stimulated with forskolin plus potentiator P3; % fluorescence drop versus neutral controls; AID 720511; 0.36% of 350,000 active; activity (quench increase), % at 7.58 µM;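 active = mean added fluorescence quench of at least 8% versus neutral control, with both replicates also reaching 8%; inconclusive = only one of the mean or replicate conditions met; inactive = mean below 8% and not both replicates reaching 8%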;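 note: cells transiently co-express mutant CFTR-F508del with the halide-sensitive YFP; corrector assay measuring rescue of mutant channel to the surface after 24 h compound exposure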
HIV Env fusion: blocks HIV Env-driven cell-cell fusion; HeLa-JRFL Env/CEM21 cell fusion, luciferase; inhibition, % at 12.3 µM; 1.1% of 360,000 active; AID 651610;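 active = mean replicate inhibition score of at least 50 and every replicate individually at or above 50; inconclusive = only one of the two criteria met; inactive = mean below 50 and not all replicates reaching 50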;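 note: 0% = plate neutral controls and 100% = maraviroc near 300 nM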
PGC1a acetyl inh: lowers PGC1a acetylation signal in U2OS cells | 0.17% of 350,000 active | AID 651687 | AlphaScreen anti-acetyl-lysine; with virally co-expressed GCN5 acetyltransferase | inhibition, % at 15.6 µM;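 active = every replicate shows inhibition of at least 40%; inconclusive = mean inhibition at least 40% but some replicate below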;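 note: 0% = neutral control wells and 100% = positive control wells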
PAX8 reporter: inhibitors of PAX8 transcriptional activity in RMG-I cells; RMG-I TPO-luciferase reporter, SteadyGlo, 24 h; inhibition, % at 12.6 µM; 1.2% of 360,000 active; AID 652154;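 active = mean replicate inhibition at least 60% with every replicate also reaching 60%; inconclusive = only one of the two criteria is met; inactive = mean below 60% and not all replicates reaching 60%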;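 note: luciferase light reporting Pax8 driven TPO promoter activity; plate controls were median of neutral control wells for no effect and mitoxantrone controls for full effect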
EWS-Fli inh: inhibitors of EWS/Fli oncoprotein transcriptional activity | A673 NR0B1-luciferase reporter, viability-normalised | inhibition, % at 12.6 µM | 0.67% of 350,000 active | AID 651661;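 active = mean inhibition of at least 50% after viability correction, with every replicate also passing that limit; inconclusive = mean reaches 50% but only one of two replicates passes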;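 note: firefly luciferase signal divided by Alamar Blue viability fluorescence both relative to DMSO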
GSIS activator: primary screen for activators of insulin secretion dependent on glucose, INS-1E cells, GLuc reporter luminescence; INS-1E GLuc reporter insulin secretion, 2-3 h; activation, % at 16.6 µM; 0.61% of 370,000 active;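 active = lowest replicate activation of at least 40%, so every replicate reaches that level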;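 note: 0% = median of neutral control wells and 100% = median of IBMX positive control wells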
Starred values were filed as active, the others as inactive; ? = inconclusive; nt = no result given; [ ] = dose if it differs, or a comment.

SMILES	CFTR F508del cor	HIV Env fusion	PGC1a acetyl inh	PAX8 reporter	EWS-Fli inh	GSIS activator
CNC[C@H]1Oc2c(NC(=O)c3nc4ccccc4s3)cccc2C(=O)N([C@H](C)CO)C[C@@H]1C	-2	38[16.7 µM]	0	61*	58*	9
OCCCNC(=S)Nc1ccc(Oc2ccccc2)cc1	1	-4	nt	3	-5	-12
CC(C)NC(=O)N(C)C[C@H]1Oc2cc(C#Cc3ccc(F)cc3)ccc2S(=O)(=O)N([C@H](C)CO)C[C@@H]1C	2	13[16.7 µM]	-7	nt	16	-20
C[C@@H]1CN([C@@H](C)CO)C(=O)c2cc(C#CCN(C)C)cnc2O[C@H]1CN(C)C(=O)CN1CCOCC1	nt	20[16.7 µM]	7	-9	8	10
O=C(O)c1cccc(N/N=C/c2cc(Br)cc(Br)c2O)c1	nt	-50	-6	-120	nt	-13
O=C1OCCC1Sc1nnc(-c2ccccc2)o1 (stereo unspecified)	nt	nt	-13	nt	nt	nt
Cc1ccccc1-c1nc(CS(=O)(=O)CC(=O)NCc2ccccc2)c(C)o1	8.8*	9	1	11	-5	nt
CN(C)c1ccc(C=c2c3ccccc3n3c2cc(-c2ccc(Cl)cc2)[n+]3C)cc1	1	0	nt	78*	9	-38
CCCCCCCCN1[C@@H](CC(C)=O)c2cc(C(F)(F)F)ccc2S1(=O)=O	-2	61*	1	-4	3	-41
C[C@H](CO)N1C[C@H](C)[C@H](CN(C)S(=O)(=O)c2cccs2)Oc2c(NC(=O)C3CCOCC3)cccc2C1=O	3	nt	0	nt	10	16
C=CCNc1nc(N)c([N+](=O)[O-])c(NCCO)n1	2	2	11	-12	6	82*
OC[C@@H]1[C@@H](c2ccccc2)C(c2ccccc2)=NN1c1ccccc1	-3	-27	-14	20	15	-11
O=c1c2cc(F)ccc2sn1-c1ccccc1	-2	-42	7	-16	9	-3
C[C@@H]1CCCCO[C@@H](CN(C)C(=O)c2ccccc2)[C@H](C)CN([C@@H](C)CO)C(=O)c2cc(NS(=O)(=O)c3cccs3)ccc2O1	1	20[16.7 µM]	nt	18	-2	-10
CCSc1nc(COC(=O)NC)c(COC(=O)NC)n1C	-2	-5	8	7	-11	nt
CC(C)NC(=O)Nc1ccc2c(c1)C(=O)N([C@H](C)CO)C[C@@H](C)[C@H](CN(C)S(=O)(=O)c1ccc(Cl)cc1)OCCCC[C@H](C)O2	2	-20[16.7 µM]	-6	50	3	-16
COCC#Cc1cnc2c(c1)C(=O)N([C@H](C)CO)C[C@H](C)[C@@H](CN(C)S(=O)(=O)c1cn(C)cn1)O2	-2	-9[16.7 µM]	5	nt	-12	18
CCOC(=O)c1cnc2ccc(OCC)cc2c1NCc1ccccc1OC	nt	95*	nt	10	nt	-16
CCOc1ccccc1NC(=O)C1CCN(c2nc(-c3ccc(OC)cc3)no2)CC1	1	-15	-16	-8	7	nt
CC1CCCN(C(=O)c2nn(C)c3c2CSc2ccccc2-3)C1 (stereo unspecified)	2	-8	-14	-34	-13	7
Cc1ccc(-c2nc3c(c(SCC(=O)N4CCCC4)n2)COC(C)(C)C3)cc1	-1	26	10	14	2	44*
CCC12C(=O)C(CC)(C(c3ccccc3)=C1c1ccccc1)[C@@H]1C(=O)N(c3ccc(C)cc3)C(=O)C12 (stereo partly specified)	nt	92*	nt	22	-2	1
CCOc1ccc(OCc2cccc(C(=O)N/N=C/c3cccnc3)c2)cc1	nt	69*	-3	48	nt	-1
COc1cccc(N2CCN(C(=O)c3ccc(CS(=O)c4ccc(Cl)cc4)o3)CC2)c1 (stereo unspecified)	8.4*	-195	nt	38	56*	-15
CCOC(=O)C1=C[C@@H](C(C)(C)C)N(S(=O)(=O)c2ccc(OC)cc2)[C@H]1c1ccccc1	-2	63*	-7	28	7	-52
COC(=O)c1ccc(CN2CC(=O)N3[C@H](C2)[C@@H](c2ccc(Br)cc2)[C@@H]3CO)cc1	1	nt	18	-6	4	-1
Cn1c(=O)[nH]c(=O)c2c1nc(N1CCCCCC1)n2CCN1CCCCCC1	nt	-65	1	0	nt	2
CO[C@@H]1CN(C)C(=O)c2ccc(NC(=O)c3ccccc3)cc2OC[C@@H](C)N(C(=O)C2CC2)C[C@H]1C	2	nt	-13	nt	-12	9
CCN(C[C@H]1N[C@@](C)(C(=O)OC)[C@H]2C(=O)N(Cc3ccccc3)C(=O)[C@@H]12)C(=O)Nc1ccc(C)cc1	4	79*	2	6	3	-18
